NPSR antag: neuropeptide S receptor (human) antagonism, cAMP; CHO-NPSR cells, cAMP TR-FRET, antagonist mode; Potency, µM (doses to about 38.3 µM), for inactives: at the top dose activity change, negative = inhibition, usual class: inhibitors; 220,000 tested, 1% active; also: % is scaled to controls: 0 for no effect and ±100 for the full control effect; nearly all actives have a fitted effect of over 50% in size
JMJD2E inh: blocks human JMJD2E demethylase activity | JMJD2E catalytic domain, FDH-coupled NADH fluorescence (FDH is formaldehyde dehydrogenase) | B2RXH2 | Potency, µM (series often up to 57.1 µM), inactives show at the top dose activity change, negative = inhibition, hits mostly inhibitors | 230,000 tested, 1.6% active | AID 2147; active = well fitted inhibition curve with a large enough effect, not every such curve was filed as active; inconclusive = small, poorly fitted or top-dose-only effect, or another doubt; inactive = no such curve, though single readings can be large or run the other way;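 also: 0% = wells with enzyme and -100% = buffer wells without enzyme; nearly all actives have a fitted effect of over 50% in size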
KAT2A inh: inhibitors of human GCN5L2 histone acetyltransferase; Potency, µM (doses to about 58.9 µM), for inactives: at the top dose activity change, negative = inhibition, usual class: inhibitors; GCN5L2 HAT assay, ThioGlo1 CoA-SH fluorescence; 390,000 tested, 0.21% active; Q92830; also: % is scaled to controls: 0 for no effect and ±100 for the full control effect
Target sequence (Q92830 whole entry, looked up): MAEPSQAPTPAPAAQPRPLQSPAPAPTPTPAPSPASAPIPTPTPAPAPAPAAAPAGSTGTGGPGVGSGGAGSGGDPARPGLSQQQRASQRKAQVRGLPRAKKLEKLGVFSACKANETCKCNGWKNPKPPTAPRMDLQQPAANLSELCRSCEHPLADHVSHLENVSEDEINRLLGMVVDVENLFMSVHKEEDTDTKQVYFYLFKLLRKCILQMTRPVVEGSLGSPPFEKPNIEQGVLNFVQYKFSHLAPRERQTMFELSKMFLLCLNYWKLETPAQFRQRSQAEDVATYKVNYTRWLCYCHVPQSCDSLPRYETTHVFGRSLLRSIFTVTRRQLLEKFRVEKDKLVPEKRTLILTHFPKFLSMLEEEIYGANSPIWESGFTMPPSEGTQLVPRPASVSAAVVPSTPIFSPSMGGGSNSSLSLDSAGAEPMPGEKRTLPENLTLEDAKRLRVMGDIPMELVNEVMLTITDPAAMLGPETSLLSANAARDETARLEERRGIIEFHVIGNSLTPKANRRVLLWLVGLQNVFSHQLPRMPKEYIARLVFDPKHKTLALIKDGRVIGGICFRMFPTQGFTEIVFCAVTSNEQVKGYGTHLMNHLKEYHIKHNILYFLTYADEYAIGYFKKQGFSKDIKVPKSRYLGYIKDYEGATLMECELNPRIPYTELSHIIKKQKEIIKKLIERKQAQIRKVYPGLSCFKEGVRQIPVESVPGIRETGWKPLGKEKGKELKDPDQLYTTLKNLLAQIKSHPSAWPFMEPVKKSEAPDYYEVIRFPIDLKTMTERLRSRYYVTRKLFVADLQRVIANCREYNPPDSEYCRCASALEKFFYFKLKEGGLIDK
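GCN5L2 (20nM final) in 50mM HEPES, 0.1mM EDTA pH 7.5, 0.01% Tween-20 was preincubated 15 min at room temperature with compound, then given ThioGlo1 (50uM), H3(1-25) peptide (75uM) and acetyl-CoA (70uM); CoA-thiol fluorescence (Ex340/Em540) was read at 0 and 20 min.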
Epigenetic reg: derepresses silenced GFP reporter in murine cells | 280,000 tested, 0.2% active | Potency, µM (doses to about 53.9 µM), without a hit: at the top dose GFP activation, actives largely listed as activators | murine LDR cells, GFP reporter derepression, 30 h | AID 1865; also: % of control where 0% means no effect; nearly all actives have a fitted effect of over 60% in size
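In this reporter-derepression format, murine cells bearing a silenced integrated CMV-GFP locus incubate with test compound (30 h, 37 C), then are washed and imaged; fluorescent objects of 20–120 um count as induced cells.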
IMPase Li inh: IMPase inhibition in cells with lithium potentiation; CHO-M1 cells, IP1 TR-FRET (IP-One), carbachol + lithium; Potency, µM (series often up to 59.4 µM), without a hit: top-dose activity, negative = IMPase inhibition, usual class: inhibitors; 210,000 tested, 0.35% active;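 also: IP1 builds up when IMPase is blocked and the TR-FRET signal falls; plate controls were basal vehicle for no effect and high inhibitor control for full effect; nearly all actives have a fitted effect of over 50% in size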
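CHO cells stably expressing M1 receptor (2000/well) were cultured 16–30 h, then exposed to compounds with a small lithium addition for 30 min at 37C. IP1 was measured by TR-FRET competition; AC50 from Hill fits.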
Sfp PPTase inh: blocks B. subtilis Sfp PPTase activity. Q9F4F7. Biochemical Sfp PPTase activity, qHTS. Potency, µM, for the others: largest response in the series, negative = inhibition, hits mostly inhibitors. 310,000 tested, 3.5% active. AID 1490;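 also: the enzyme is Sfp with the accession as filed and its product quenches rhodamine fluorescence; 0% = enzyme reaction without inhibitor and -100% = no enzyme wells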
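After 15 min at room temperature with compound, 15 nM Sfp received 5 uM rhodamine-CoA plus 12.5 uM BHQ-2-ybbR (50 mM Hepes pH 7.6, 10 mM MgCl2). Rate came from the fluorescence difference over 30 min, ex 525/em 598 nm.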
* marks the source's active call; other numbers are inactive results; ! = a repeat was not active; [ ] = another dose, or the depositor's remark. Sampled rows, rich in hits. Any-hit rate of the full collection: about 3.6%. Unless noted, calls follow the shape of the dose curve; as a rule, active = well fitted curve in the direction sought with a large enough effect; inconclusive = small, poorly fitted or top-dose-only effect, or another doubt; inactive = no such curve, though single readings can be large; an effect the other way counts as inactive or inconclusive. Potency is read from the fitted curve at half-maximal effect.

What do the screens show for `O=C(CSc1ncnc2nc[nH]c12)c1ccccc1`?
NPSR antag: -29%[46.1 µM]; JMJD2E inh: -4%; KAT2A inh: 8%; Epigenetic reg: -1%; IMPase Li inh: -11%; Sfp PPTase inh: 16µM*

Results for CCCCCCn1c(SCC(C)C)nc2c1c(=O)[nH]c(=O)n2C ?
NPSR antag: 6%[46.1 µM]; JMJD2E inh: 7%; KAT2A inh: 1%; Epigenetic reg: 2%; IMPase Li inh: 4%[38.3 µM]; Sfp PPTase inh: 7%

Results for Cc1cccn2cc(COc3ccc(-c4ccccc4)cc3)nc12 ?
NPSR antag: -40%; JMJD2E inh: inconclusive; KAT2A inh: -12%; Epigenetic reg: 1%; IMPase Li inh: 9%; Sfp PPTase inh: 35µM*

What do the screens show for `CCOCc1cc(CN2CCN(c3cccc(Cl)c3)CC2)c(O)c2ncccc12`?
KAT2A inh: -3%; Epigenetic reg: 3.5µM*

How did Cc1ccc(N2C(=O)CC(Sc3ccccc3C(=O)O)C2=O)c([N+](=O)[O-])c1 (stereo unspecified) do in these assays?
NPSR antag: 12%; JMJD2E inh: -13%; KAT2A inh: 4%; Epigenetic reg: -4%; IMPase Li inh: -1%; Sfp PPTase inh: 7.1µM*

What do the screens show for `CCSC1=NC2(CCCCC2)Nc2sc3c(c21)CCCC3`?
NPSR antag: inconclusive; JMJD2E inh: inconclusive; KAT2A inh: inconclusive; Epigenetic reg: 9%; IMPase Li inh: 36%[38.3 µM]; Sfp PPTase inh: 40µM*

How did O=C(CN1C(=O)/C(=C\c2ccco2)SC1=S)Nc1ccc(O)cc1C(=O)O do in these assays?
KAT2A inh: -21%; Sfp PPTase inh: 56µM*

How did Nc1ncnc2c1ncn2[C@H]1O[C@@H](CSCC[C@@H](N)C(=O)O)[C@H](O)[C@@H]1O do in these assays?
KAT2A inh: 12%; Epigenetic reg: 1%; IMPase Li inh: 2%; Sfp PPTase inh: -29%

Results for Fc1ccc(CSc2ncnc3c2oc2ccccc23)cc1 ?
NPSR antag: inconclusive; JMJD2E inh: 0%; KAT2A inh: -5%; Epigenetic reg: 1%; IMPase Li inh: inconclusive; Sfp PPTase inh: -2%

Results for COc1ccc(OC2C=CC(C#Cc3ccccc3)OC2CO)cc1 (stereo unspecified) ?
Epigenetic reg: 2%[10.1 µM]; Sfp PPTase inh: -2%

Results for COC(=O)NC(/C(C(=O)OC)=C(\C)NCc1ccccc1)c1ccc2ccccc2c1 (stereo unspecified) ?
Epigenetic reg: 0%[10.1 µM]; Sfp PPTase inh: -28%

What do the screens show for `Cn1cnc2c(ncn2[C@@H]2O[C@H](CO)[C@@H](O)[C@H]2O)c1=N`?
KAT2A inh: 22%; Epigenetic reg: 0%; IMPase Li inh: 9%; Sfp PPTase inh: 22%

Results for COc1cccc(-n2c([S-])c(C(=O)Nc3ccc(S(=O)(=O)N4CCOCC4)cc3)[n+]3cc(C(N)=O)ccc23)c1 ?
NPSR antag: 26%; JMJD2E inh: 14µM*; KAT2A inh: -3%; Epigenetic reg: 2%; Sfp PPTase inh: 0%

What do the screens show for `CCc1c(C(C)S(=O)(=O)c2ccccc2)[nH]c(=O)n1CC` (stereo unspecified)?
NPSR antag: 26%; JMJD2E inh: inconclusive; KAT2A inh: -7%; Epigenetic reg: 1%; IMPase Li inh: 9%; Sfp PPTase inh: 50µM*

What do the screens show for `O=C(O)c1cccc(-n2cccc2/C=N/O)c1`?
NPSR antag: 0%[46.1 µM]; JMJD2E inh: 0%; KAT2A inh: -15%; Epigenetic reg: -1%; IMPase Li inh: -5%[38.3 µM]; Sfp PPTase inh: 15%

Results for O=C1CCCC1C(O)c1ccc2ccccc2c1 (stereo unspecified) ?
JMJD2E inh: 0%; Epigenetic reg: 1%; IMPase Li inh: 17%; Sfp PPTase inh: 2%

Results for O=C(CSc1nc2c(cnn2-c2ccccc2)c(=O)[nH]1)N1N=C(c2cccs2)CC1c1ccc(F)cc1 (stereo unspecified) ?
NPSR antag: -28%; JMJD2E inh: 4µM*; KAT2A inh: -1%; Epigenetic reg: 0%; IMPase Li inh: 7%; Sfp PPTase inh: 5%

What do the screens show for `COCCN1C(=O)/C(=C/c2ccc(N3CCCC3)cc2C)SC1=S`?
NPSR antag: 21%; JMJD2E inh: -30%; KAT2A inh: -17%; Epigenetic reg: 2.8µM*; IMPase Li inh: 11%; Sfp PPTase inh: 9%

Results for NC(=NCCCCCCN=C(N)/N=C(\N)Nc1ccc(Cl)cc1)/N=C(\N)Nc1ccc(Cl)cc1 ?
JMJD2E inh: -16%; KAT2A inh: -18%; Epigenetic reg: 3%; IMPase Li inh: 32%; Sfp PPTase inh: 28µM*!

What do the screens show for `N#C/C(=C(/O)COc1ccccc1)c1nc2ccccc2s1`?
NPSR antag: -18%; JMJD2E inh: 1%; KAT2A inh: 0%; Epigenetic reg: -1%; IMPase Li inh: 2%; Sfp PPTase inh: 9%

What do the screens show for `C[C@]12CCC(=O)C=C1CC[C@@H]1[C@@H]2[C@@H](O)C[C@@]2(C)[C@H]1CC[C@]2(O)C(=O)COP(=O)(O)O`?
KAT2A inh: -7%; Sfp PPTase inh: 19%

Results for Cc1ccc2nc(NCc3ccccc3)c(C#N)cc2c1 ?
NPSR antag: inconclusive; JMJD2E inh: inconclusive; KAT2A inh: -2%; Epigenetic reg: 3%; Sfp PPTase inh: 79µM*

Results for Cc1nc2c3ccccc3n(Cc3ccccc3F)c2s1 ?
NPSR antag: -15%; JMJD2E inh: 8%; KAT2A inh: -9%; Epigenetic reg: 0%; IMPase Li inh: 14%; Sfp PPTase inh: -21%

What do the screens show for `Clc1nnc(NN=C2CCCC2)c2ccccc12`?
NPSR antag: -5%; JMJD2E inh: inconclusive; KAT2A inh: 4%; Epigenetic reg: -10%; IMPase Li inh: 2%; Sfp PPTase inh: 50µM*

What do the screens show for `Cc1ccc(NC(=S)Nn2cnnc2)cc1`?
NPSR antag: 7%; JMJD2E inh: -24%; KAT2A inh: 3%; Epigenetic reg: -1%[10.1 µM]; IMPase Li inh: -3%; Sfp PPTase inh: 8.9µM*

Results for Brc1ccc(Nc2nc(-c3cccnc3)cs2)cc1 ?
NPSR antag: -29%; JMJD2E inh: -8%; KAT2A inh: -1%; Epigenetic reg: 4%; IMPase Li inh: 13%; Sfp PPTase inh: 45µM*

How did COc1c(C=O)c(=O)[nH]c2c(OC)cccc12 do in these assays?
JMJD2E inh: -29%; Epigenetic reg: 2%; IMPase Li inh: 7%; Sfp PPTase inh: -26%

Screens from PubChem.
